# Reference: PubChem BioAssay (Tox21)
# Calls of active or inactive are those of the source. Calls follow the shape of the full dose curve.
# Experiment: qHTS assay to identify small molecule agonists of the sonic hedgehog signaling (Shh) pathway (AID 1259368);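 also: NIH/3T3-derived 3T3Gli1-Luc cells carrying a stable Gli1-driven firefly luciferase reporter; nearly all actives have a fitted effect of over 15% in size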
# Conditions: NIH/3T3 Gli1-Luc reporter, luciferase, 24 h; series mostly up to 92.4 µM
# Text: National Center for Advancing Translational Sciences [NCATS]
# NIH Chemical Genomics Center [NCGC]
# U.S. Environmental Protection Agency [EPA]
# National Institutes of Environmental Health Sciences [NIEHS]
# National Toxicology Program [NTP]
# The sonic hedgehog (Shh) pathway is essential for normal embryonic development. Dysregulation of the Shh pathway can cause severe developmental defects in organs. Therefore chemicals that interfere with the pathway are potential developmental toxicants. A cell line designated 3T3Gli1-Luc (DMB/OARSA/CFSAN/FDA, Laurel, MD), a NIH/3T3 derived clone containing stably integrated Gli1-Luc reporter is used to detect chemical interference of the Shh pathway, by changes in the expression of the firefly Luc gene under the control of the Gli1 transcriptional response element. This cell line was used to screen Tox21 libraries for identifying and prioritizing the potential developmental toxicants that interfere Shh pathway.
# 3T3 Gli1-Luc cells were dispensed at 2,000 per well in 5uL of culture medium into white solid bottom 1536-well plates (Greiner Bio-One, Monroe, NC) using a Multidrop Combi (Thermo Scientific, Waltham, MA) dispenser. The assay plates were incubated at 37 C and 5% CO2 for 4hr, and then 23nL of compounds dissolved in DMSO and positive control were transferred using a Pintool station (Wako, San Diego, CA). The assay plates were incubated at 37C and 5% CO2 for 24hr. For luciferase read, 4uL of Amplite Luciferase reporter gene assay reagent (AAT Bioquest, Inc. Sunnyvale, CA) was added to each well of the assay plates using Flying Reagent Dispenser (FRD, Aurora Discovery, San Diego, CA) and incubated at room temperature for 30min. The luminescence signal was measured using a ViewLux plate reader (Perkin Elmer, Shelton, CT).
row,SMILES,outcome
1,NC(=O)N1c2ccccc2C=Cc2ccccc21,inactive
2,COc1cc2c(c(OC)c1OC)-c1ccc(OC)c(=O)cc1[C@@H](NC(C)=O)CC2,inactive
3,COC(=O)c1ccc(O)cc1,inactive
4,CCN(CC)CCOC(=O)c1ccc(N)cc1,inactive
5,CO[C@H]1C=CO[C@@]2(C)Oc3c(C)c(O)c4c(O)c(c(/C=N/N5CCN(C)CC5)c(O)c4c3C2=O)NC(=O)/C(C)=C\C=C[C@H](C)[C@H](O)[C@@H](C)[C@@H](O)[C@@H](C)[C@H](OC(C)=O)[C@@H]1C,inactive
6,Cc1cccc(C)c1O,inactive
7,O=C(O)CCCCC1CCSS1 (stereo not given),inactive
8,C[C@]12CC[C@@H]3c4ccc(O)cc4C[C@@H](CCCCCCCCCS(=O)CCCC(F)(F)C(F)(F)F)[C@H]3[C@@H]1CC[C@@H]2O (stereo not given in full),inactive
9,Cc1cccc(Nc2cc(Cl)nc(SCC(=O)O)n2)c1C,inactive
10,O=C1CCCCCN1,inactive
11,Cc1cccc2ccccc12,inactive
12,C=CCOC(=O)CC(C)C,inactive
13,CCCCOCCOCCOC(C)=O,inactive
14,Cc1ccc(O)c(-n2nc3ccccc3n2)c1,inactive
15,CCCCOC(=O)CCCCCCCCC(=O)OCCCC,inactive
16,C/C=C/c1ccc(O)c(OC)c1,inactive
17,CC(=O)/C=C/C1=C(C)CCCC1(C)C,inactive
18,COc1ccc(C(=O)c2ccccc2)c(O)c1,inactive
19,C[C@]12C=CC(=O)C=C1CC[C@@H]1[C@@H]2C(=O)C[C@@]2(C)[C@H]1CC[C@]2(O)C(=O)CO,inactive
20,CCCCCCCCCCCCCCCCCC(=O)OCC(O)CO (stereo not given),inactive

row,SMILES,outcome
1,NC(=O)NO,inactive
2,CC1(C)O[C@@H]2[C@@H](CO[C@@]3(COS(N)(=O)=O)OC(C)(C)O[C@@H]23)O1,inactive
3,COc1ccc(O)cc1,inactive
4,CC(=O)CCC(C)C,inactive
5,COc1cc(C=O)ccc1O,inactive
6,NC(N)=NC(N)=NCCc1ccccc1,inactive
7,c1ccc2[nH]c(-c3cscn3)nc2c1,inactive
8,CCOC(=O)C(C)(C)Oc1ccc(Cl)cc1,inactive
9,C=CC(=O)NC(C)(C)CS(=O)(=O)O,inactive
10,COc1ccccc1O,inactive
11,N[C@@H](Cc1c[nH]c2ccccc12)C(=O)O,inactive
12,CCN1CCCC1=O,inactive
13,CN(C)C=O,inactive
14,CC(C)(C)NCC(O)c1ccc(O)c(CO)c1 (stereo not given),inactive
15,O=c1c(-c2ccc(O)cc2)coc2cc(O)cc(O)c12,inactive
16,Cc1cnc(NC(=O)C2=C(O)c3ccccc3S(=O)(=O)N2C)s1,inactive
17,Nc1cccc(N)c1,inactive
18,C#C[C@]1(O)CC[C@H]2[C@@H]3CCC4=CC(=O)CC[C@@H]4[C@H]3CC[C@@]21CC,inactive
19,N[C@@H](Cc1c[nH]c2ccc(O)cc12)C(=O)O,inactive
20,CN(C)Cc1cc(CN(C)C)c(O)c(CN(C)C)c1,inactive
